Among all 310,000 compounds or so, about 14,000 (4.5%) showed an effect of 50% or more. The effect is printed as a negative number. The full list was thinned out, with strong results kept by preference.
These compounds were tested against human ether-à-go-go-related gene (hERG) potassium channel (human, UniProt Q12809) (assay: primary screen, population patch clamp on CHO cells stably expressing hERG; higher = less effect of the substance).
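Note: peak tail current of the secondary pulse compared with the same well before compound.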

Chain of human ether-à-go-go-related gene (hERG) potassium channel (Q12809 whole entry, looked up): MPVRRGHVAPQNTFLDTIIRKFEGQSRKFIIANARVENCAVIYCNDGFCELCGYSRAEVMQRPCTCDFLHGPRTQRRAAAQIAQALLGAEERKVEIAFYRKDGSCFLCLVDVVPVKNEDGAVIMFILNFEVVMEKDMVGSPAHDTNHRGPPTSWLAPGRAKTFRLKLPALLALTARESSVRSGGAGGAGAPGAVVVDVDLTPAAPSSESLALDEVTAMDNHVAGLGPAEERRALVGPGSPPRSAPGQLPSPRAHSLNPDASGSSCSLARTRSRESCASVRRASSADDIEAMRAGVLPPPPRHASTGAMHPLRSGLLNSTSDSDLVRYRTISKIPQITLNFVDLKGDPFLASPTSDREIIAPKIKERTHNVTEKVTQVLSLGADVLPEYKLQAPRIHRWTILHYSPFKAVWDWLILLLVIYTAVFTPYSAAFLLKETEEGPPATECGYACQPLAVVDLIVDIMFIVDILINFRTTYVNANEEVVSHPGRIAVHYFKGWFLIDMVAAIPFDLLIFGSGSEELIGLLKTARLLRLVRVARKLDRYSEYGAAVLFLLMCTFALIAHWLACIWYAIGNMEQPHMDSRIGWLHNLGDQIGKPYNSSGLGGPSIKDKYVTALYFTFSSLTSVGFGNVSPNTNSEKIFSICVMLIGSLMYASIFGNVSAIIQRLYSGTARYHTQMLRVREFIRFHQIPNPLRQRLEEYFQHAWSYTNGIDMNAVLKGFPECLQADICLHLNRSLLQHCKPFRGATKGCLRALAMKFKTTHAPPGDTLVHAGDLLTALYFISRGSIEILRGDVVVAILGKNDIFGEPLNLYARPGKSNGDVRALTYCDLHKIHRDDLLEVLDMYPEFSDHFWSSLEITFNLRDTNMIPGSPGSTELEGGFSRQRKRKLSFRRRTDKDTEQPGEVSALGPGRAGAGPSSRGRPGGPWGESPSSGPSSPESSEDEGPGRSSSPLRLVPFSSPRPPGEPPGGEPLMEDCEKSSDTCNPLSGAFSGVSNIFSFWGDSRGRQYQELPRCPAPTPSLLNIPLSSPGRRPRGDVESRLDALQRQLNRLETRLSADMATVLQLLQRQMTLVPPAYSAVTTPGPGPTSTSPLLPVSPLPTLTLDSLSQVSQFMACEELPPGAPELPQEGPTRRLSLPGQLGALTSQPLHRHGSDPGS

SMILES	hERG current change (%, negative = inhibition) at 10uM [%]
COc1ccc2sc(N(CCN(C)C)C(=O)/C=C/c3cccs3)nc2c1.Cl	-33.2
CCC1(CC)NC(=O)N(CC(=O)OC(C)C(=O)Nc2ccccc2OC)C1=O (centres unmarked)	32.3
CN1CCSc2ccc(C(=O)NCc3cccc(Br)c3)cc21	0.343
CC(C)CC(c1nnnn1Cc1ccccc1)N1CCN(C(=O)c2ccco2)CC1 (centres unmarked)	-63.4
Cc1nc(SCC(=O)NCc2ccco2)c2c(C)c(C)sc2n1	-2.85
O=C(CSc1nnc(-c2cccnc2)n1Cc1ccco1)Nc1nc(-c2ccc(F)cc2)cs1	-70.6
CC(C)c1csc(CN2CCN(Cc3ccc(F)cc3)C(CCO)C2)n1 (centres unmarked)	-35.3
COc1ccc(OCC(O)CN2CCN(c3ccc(Cl)cc3)CC2)cc1 (centres unmarked)	-30.7
N#Cc1ccccc1Sc1ccccc1C(=O)NCC(c1ccco1)N1CCCCC1 (centres unmarked)	-19
CCCCCN(C(=O)CCC(=O)OCCOc1ccccc1Cl)c1c(N)n(CCCC)c(=O)[nH]c1=O	-41.3
CN(Cc1ccccc1)Cc1c(O)ccc2ccccc12	7.65
COc1ccc(C(=O)Nc2cccc(S(C)(=O)=O)c2)cc1OC	6.89
O=C(Nc1ccc(-c2nc3ccccc3s2)c(O)c1)C1=COCCO1	-73.1
Cc1cc(C)n(-c2ccc(F)cc2CN2CCN(Cc3ccccc3)C(CCO)C2)n1 (centres unmarked)	-37.2
COc1cc2c(c(OC)c1OC)-c1c(cc3c(c1O)OCO3)C[C@@H](C)[C@@H](C)C2	0.26
O=C(c1cccc(F)c1)N1CCc2ccccc2C1	-7.14
CNS(=O)(=O)c1cccc(C(=O)OCC(=O)NCCCc2ccccc2)c1	-5.42
CCN(CC(=O)NCc1ccc(F)cc1)C(=O)c1ccc(C)o1	6.13
OCCC1CN(Cc2nc3ccccc3s2)CCN1C1CCCC1 (centres unmarked)	-48.9
CCN1CCCC(OC(=O)c2cc(-c3ccccc3Cl)nc3ccccc23)C1.Cl (centres unmarked)	-65.3
Cc1cc(C(C)(C)C)n2nc(C)c(-c3ccccc3)c2n1	13.9
COc1cccc2sc(N(CCCN(C)C)C(=O)c3sc4ccccc4c3Cl)nc12.Cl	-24.6

SMILES	hERG current change (%, negative = inhibition) at 10uM [%]
O=C(NCCN1CCCCCC1)c1ccc(CS(=O)(=O)c2ccc(Br)cc2)o1	-57.4
CCCC(=O)N1CCCC(C(=O)c2cccc(OC(C)C)c2)C1 (centres unmarked)	3.64
CCOC(=O)N1CCC(NC(=O)c2ccc3c(Cl)c4c(nc3c2)CCCC4)CC1	-36.6
O=C(C1CCC1)N1CCN(S(=O)(=O)c2ccc(F)cc2)CC1	11.4
O=C(NNC(=O)c1ccc([N+](=O)[O-])cc1)c1ccc(F)cc1	6.25
NCc1cccc(-n2cccn2)c1.O=C(O)CC(=O)O	-8.09
O=C(O)C(=O)O.c1ccc(CNC23CC4CC(CC(C4)C2)C3)nc1	15.3
CN(C)CCN(C(=O)c1ccc(C(=O)c2ccccc2)cc1)c1nc2cc3c(cc2s1)OCO3.Cl	3.43
CCN(CC)CCC(c1ccc2c(c1)OCO2)c1c(OC)cc(OC)c2c(-c3ccccc3)cc(=O)oc12 (centres unmarked)	-65.4
CSc1ccc(CN2CCN(C(=O)CC(C)C)CC2)cc1	9.42
Fc1ccccc1C1c2[nH]c3ccccc3c2CCN1CCCn1cccn1 (centres unmarked)	-46.4
COc1ccccc1Nc1nc(N)nc(CN2CCN(Cc3ccccc3)CC2)n1	-73.2
CCOC(=O)C1(Cc2ccccc2)CCN(Cc2cccn2-c2nccs2)CC1	-82
COc1ccc(NC(=O)C(CCSC)N2C(=O)c3ccccc3C2=O)cc1 (centres unmarked)	-10.3
COc1ccc(C(=O)Nc2ccnn2C2CCN(Cc3cn(C)nc3C)CC2)cc1	17.1
CC(=O)Nc1ccc(NC(=O)CSc2nnc3ccc(-c4ccc(F)cc4)nn23)cc1	16.8
Cc1oc(-c2ccc(Cl)cc2)nc1CS(=O)CC(=O)NCCCN1CCCC(C)C1 (centres unmarked)	-36.8
Cc1cc(OC(C)C(=O)Nc2cccnc2)ccc1Cl (centres unmarked)	2.05
CCOc1ccc(NC(=O)c2cc([N+](=O)[O-])ccc2N2CCOCC2)cc1	-55.5
COc1ccc(-c2cnc(NCc3cc4c(cc3[N+](=O)[O-])OCO4)n2C)cc1	-48.4
COc1ccc(S(=O)(=O)O/N=C2\CCSc3ccc(C)cc32)cc1	3.61
COc1ccc(CC(=O)NCC2CCCN(Cc3ccc(OC)cc3F)C2)cc1 (centres unmarked)	-36.9

SMILES	hERG current change (%, negative = inhibition) at 10uM [%]
O=C(COC(=O)c1cc([N+](=O)[O-])ccc1N1CCOCC1)c1ccc(F)cc1	-55.9
Br.C=CCN1C2=NCCCN2c2ccccc21	-13.9
O=C(C1CCCN(S(=O)(=O)c2cccc3cccnc23)C1)N1CCN(c2ccccc2F)CC1 (centres unmarked)	-75.5
O=C(c1ccc(Cl)cc1)N1CCC(C(=O)N2CCN(c3ncccn3)CC2)CC1	-56.6
N#Cc1ccccc1S(=O)(=O)N1CCN(CC(=O)NCC2(N3CCOCC3)CCCCC2)CC1	-27.3
CCN(CC)CC#CCC(O)(c1ccccc1)c1ccccc1	-25.1
Cc1ccc(C(=O)C(OC(=O)CNC(=O)c2ccc(Cl)cc2)c2ccccc2)cc1 (centres unmarked)	2.15
COc1ccc2c(c1)-c1c(ssc1=S)C(C)(C)N2S(=O)(=O)c1ccc(C)cc1	2.55
Cc1cccc(N2CCN(C(=O)COc3ccc4c(C)cc(=O)oc4c3C)CC2)c1C	13.6
O=C(NCCc1ccccc1)c1c(O)c2cccc3c2n(c1=O)CC3	1.79
Cc1noc(C)c1S(=O)(=O)Nc1ccc(C(=O)N2CCN(c3cccc(Cl)c3)CC2)cc1	-4.16
Cc1cccc(-n2cc(CN(C)Cc3nccn3C)c(-c3cccc(F)c3)n2)c1	-6.01
O=[N+]([O-])c1ccccc1S(=O)(=O)N1CCN(C2CCCC2)CC1	0.58
CCCCCCCNC(=O)C1(CC2CC(c3ccccc3)=NO2)CCN(C(=O)c2ccccc2)CC1 (centres unmarked)	-70.9
COc1ccc(CN2CCNC(=O)C2CC(=O)NC2CCCCCCC2)cc1C (centres unmarked)	15.8
O=C(Nc1ccccc1)N1CCN(c2ccc(F)cc2)CC1	-7.74
O=C(Cn1cc([N+](=O)[O-])cn1)NCc1ccccc1	20.9
COc1ccc(C(=O)NC(C)CCc2ccccc2)c(OC)c1 (centres unmarked)	-26.3
O=C(O)Cc1ccc(C(=O)c2cccs2)s1	11.8
COc1cc(OC)cc(C(=O)NCC(=O)OCC(=O)C(C)(C)C)c1	16.6
c1ccc(-c2csc(-c3ccc(-c4csnn4)cc3)n2)cc1	17.6
O=C(NCCc1ccccc1)c1ccc(S(=O)(=O)N2CCCC2)cc1	-5.37

SMILES	hERG current change (%, negative = inhibition) at 10uM [%]
O=C1c2ccccc2C(=O)N1CCSc1nc2ccccc2c(=O)n1CCCN1CCOCC1	-15.1
Cc1ccccc1OCCOC(=O)c1nc2nccc(C)n2n1	-14.1
N=c1c(C(=O)NCc2ccc3c(c2)OCO3)cc2c(=O)n3ccccc3nc2n1CC1CCCO1 (centres unmarked)	-79.5
COc1ccc(NC(=O)C2CCN(C(=O)[C@@H]3Cc4ccccc4CN3C(=O)OC(C)(C)C)CC2)cc1	2.02
CCOC(=O)c1ccc(NC(=O)N2CCN(c3cccc(OC)c3)CC2)cc1	-16.5
C[C@H](NS(=O)(=O)c1ccc2c(c1)OCCCO2)C(=O)N1CCN(c2ccc(F)cc2)CC1	-34.8
Cc1cc(Cl)ccc1OCCCC(=O)N1CCOCC1	-25
Cc1cc(=O)oc2c3c(cc(OCC(=O)NCc4ccncc4)c12)OC(C)(C)CC3	-27.7
COc1ccc(CN2C=C3C(=O)C(C)(OC(=O)CCc4ccccc4)C(=O)C=C3C=C2c2ccc(C#N)cc2)cc1 (centres unmarked)	-31.7
O=C(CSc1nnc(-c2ccncc2)n1Cc1ccco1)Nc1nc(-c2ccccc2)cs1	-57.4
COc1ccc(C2CC(c3ccc(Br)cc3)=NN2C(=O)CN2CCCC2)cc1 (centres unmarked)	-68.1
CC#CC[N+](C)(C)CCCCCCCC.[Br-]	-40.1
CSCCC(NC(=O)c1ccco1)C(=O)NCC(c1ccccc1)N(C)C (centres unmarked)	-9.02
CCCCCNCc1ccc(OCc2ccc(Cl)nc2)c(OC)c1	-45.8
O=[N+]([O-])c1ccc(C(=Nc2cccc3ccccc23)N2CCOCC2)cc1	-63.5
O=C(CN1CCOCC1)Nc1ccccc1	13.8
CN(C)S(=O)(=O)c1ccc(N2CCCC2)c(C(=O)NCc2ccccc2)c1	-10
COc1ccccc1CN1CCC(n2nccc2NC(=O)CCc2ccccc2)CC1	-23.9
Cc1ccc(N2CCN(C3=NC(=O)/C(=C\c4cn[nH]c4-c4ccccc4)S3)CC2)cc1	2.07
CCOc1ccc(C(=O)NCC(=O)N2CCCCCCC2)cc1OCC	1.47

From publication PMC4336329 (PLoS ONE, 2015)
